# High-throughput results as filed in PubChem.
# The list is not random: actives were taken first. Their share in the collection is about 1.4%.
# AID504770 = E. coli YBA685 growth inhibition, screen for V. cholerae RctB inhibitors; z-score (concentration not given with the values); E. coli YBA685 rctB-dependent plasmid, OD600 growth, 3 h; active compounds read low; 0.27% of 130,000 active; AID 504770; in the data active means z-score below about -2, passing the limit was not always enough
# MenB inh = blocks the Mycobacterium tuberculosis MenB enzyme; 0.43% of 100,000 active; MenB enzyme assay, absorbance read-out; inhibition, % (no concentration beside the values); AID 540299; P9WNP5; in the data active means inhibition above about 21%, passing the limit was not always enough
# Polio RdRp inh = poliovirus RNA polymerase inhibition | P03300 | poliovirus polymerase elongation, fluorescence polarization; active compounds read low | % elongation, % (compound at 16.7 µg/mL) | 0.66% of 150,000 active; in the data active means % elongation below about 90%
# MbtI inh = blocks the Mycobacterium tuberculosis siderophore enzyme MbtI; purified MbtI enzyme, fluorescence intensity read-out; inhibition, % (concentration not given with the values); 0.89% of 100,000 active; AID 493033; in the data active means inhibition mostly above about 56%, no sharp cut-off; inactive means mostly below about 77%
# Target sequence (P9WFX0 whole entry, looked up): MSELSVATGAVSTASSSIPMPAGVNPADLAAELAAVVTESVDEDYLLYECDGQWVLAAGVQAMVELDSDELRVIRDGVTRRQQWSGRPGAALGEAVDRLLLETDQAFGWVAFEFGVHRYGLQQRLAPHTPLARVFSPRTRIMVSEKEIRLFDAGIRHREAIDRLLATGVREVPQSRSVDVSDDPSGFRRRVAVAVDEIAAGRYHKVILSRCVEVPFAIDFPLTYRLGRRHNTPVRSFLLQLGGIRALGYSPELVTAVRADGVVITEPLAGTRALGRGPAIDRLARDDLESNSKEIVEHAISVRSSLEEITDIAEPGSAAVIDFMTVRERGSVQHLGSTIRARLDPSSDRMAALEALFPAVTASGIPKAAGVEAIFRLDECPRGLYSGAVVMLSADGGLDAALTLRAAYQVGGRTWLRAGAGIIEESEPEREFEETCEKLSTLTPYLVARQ
# Starred values were filed as active, the others as inactive; i = inactive; nt = no result given; ! = not confirmed by another sample.
SMILES,AID504770,MenB inh,Polio RdRp inh,MbtI inh
COc1cc(/C=N/NC(=O)Cc2csc(C)n2)cc(OC)c1,-1.4,-14,105,-11
CCn1nc(N)c2c(O)[nH]c(=O)cc21,0.6,-54,40*,18
Cc1n[nH]c(=S)n1CC1CCCO1 (configuration not stated),-0.1,-16,103,-6
Cc1cc(N2CCOCC2)cc(C)[n+]1[O-],-0.45,46*,101,17
COC(=O)CC1(O)c2ccccc2C(=O)N1Cc1ccccc1 (configuration not stated),-0.6,nt,nt,nt
COc1ccc(NC(=O)CSc2nnc(N)s2)cc1,nt,nt,108,nt
NNc1nc2ccccc2[nH]c1=S,-3.2*,i,107,63
CCOc1ccc(CCNC(=O)c2cnc3sc(N4CCCC4)nn3c2=O)cc1,nt,nt,5.0*,nt
C=CCc1cccc(C=Nc2ccc(Br)cc2)c1O,-1.4,nt,nt,nt
O=C(NC1(O)C(=O)c2ccccc2C1=O)c1ccc(C(F)(F)F)cc1,-0.35,1,9.0*,-2
Cn1c(SCC(=O)NC(=O)Nc2ccccc2F)nc2cc(S(N)(=O)=O)ccc21,-0.3,-39,85*,96*
C=CCn1c(-c2ccncc2)n[nH]c1=S,-0.9,8,100,70*
COC(=O)/C=C/S(=O)(=O)c1ccc(Br)cc1,-2.8*,-11,104,100*
CCC(=O)NC1(C(F)(F)F)N=C(c2ccccc2)N(C2CCCC2)C1=O (configuration not stated),-0.45,14,98,-4
S=C=NCCc1ccccc1,-0.9,-23,89*,65*
c1coc(CNc2nc(C34CC5CC(CC(C5)C3)C4)cs2)c1,0.7,-26,91,59*
CC(C(=O)O)c1ccc(N2Cc3ccccc3C2=O)cc1 (configuration not stated),0.45,-14,102*!,-4
CCOC(=O)N=c1oc2cc(Cl)c(Cl)cc2o1,-2.5,4,99,96*
Cc1cc(C(F)(F)F)c(C#N)c(=S)[nH]1,1.5,-33,104,81
COC(=O)/C=C1/OC(c2ccc(Cl)cc2)=CC1=O,-0.75,-58,108,100*
O=C1c2ccccc2C(=O)C1c1cc(=O)[nH]c2ccccc12,-0.65,-168,87*,6
Cc1conc1NC(c1cccs1)c1ccc2cccnc2c1O (configuration not stated),1.1,-73,118,97*
Cc1[nH]c2ccccc2c1C(c1ccccn1)N1CCN(CCO)CC1 (configuration not stated),0,nt,103,18
COc1ccc(Cl)cc1S(=O)(=O)NC(C)C,0.55,-10,100,4
CC(C)c1ccc(NC(=S)Sc2ccc(F)cc2F)cc1,-0.85,-12,97,65*
SMILES,AID504770,MenB inh,Polio RdRp inh,MbtI inh
CCCCC(CC)CN=C(N)NC(N)=NCCCCCCN=C(N)NC(N)=NCC(CC)CCCC (configuration not stated),-5.1*,-4,98,55*!
Cc1cccc(N2CCCn3c2nc2c3c(=O)n(C)c(=O)n2C)c1,-2.5,1,102,-11
O=C1C(NS(=O)(=O)c2ccccc2)=C/C(=N\S(=O)(=O)c2ccc(F)cc2)c2ccccc21,-0.85,0,78*,-2
CCC(=O)Nc1cccc2cccnc12,1.4,-9,102,6
S=c1[nH]ccn1CCc1ccccc1,-0.3,-15,103,nt
O=S(=O)(c1ccc(N2CCC(CNc3nc4ccccc4s3)CC2)cc1)N1CCOCC1,1.6,39*,103,43
C=CCn1c(NC)nc2c1c(=O)[nH]c(=O)n2C,2.2,-30,104,1
Cn1nc(-c2ccc(Cl)cc2)c2cc(C(=O)NCc3ccccn3)sc21,0.55,nt,nt,nt
O=C(NC1(O)C(=O)c2ccccc2C1=O)c1ccccn1,0.6,-10,54*,-8
Clc1ss/c(=N\c2ccccn2)c1Cl,0.3,-19,87*,nt
Cc1c(Cl)cccc1N1C(=O)C=CC1=O,-2.6*,nt,102,99*
CCOc1cc(C(=O)O)c(N)cc1OC,-0.35,12,87*,100
CCCCNC(=O)CCC(=O)NNc1nc2ccccc2c2nc(C)nn12,nt,nt,81*,nt
O=C(NCCc1ccccc1F)c1ccc2ccccc2c1,-0.25,-46,103,-3
O=C(NCCCn1ccnc1)c1cc(NS(=O)(=O)c2cccs2)cc(NS(=O)(=O)c2cccs2)c1,1.2,-28,101,-7
CN(C)c1ccc(NC(=S)N=P(c2ccncc2)(N(C)C)N(C)C)cc1,1.4,-32,101,81*
COc1ccc(/C(N)=C/C2=NC(C)(C)CO2)cc1,0.05,-10,105,nt
COc1ccc(NC(=O)CCc2nc3cc(S(=O)(=O)N4CCCCC4)ccc3n2C)cn1,0.4,-27,79,95*
O=C(O)CCCC(=O)c1ccccc1,0.25,-12,96,4
CC(=O)N1N=C(N)SC1(C)c1ccccc1 (configuration not stated),-0.65,8,103,0
CC(=O)N(c1ccccc1)c1nc(COC(=O)/C=C/c2cccs2)cs1,0.75,-2,102,6
CCOC(=O)C1CCN(C(=O)COC(=O)c2ccc(-n3cnnn3)cc2)CC1,-0.55,-25,102,-11
CCOC(=O)/C=C(\C)Sc1cc(=O)oc2ccccc12,-0.35,0,84*,-4
N#Cc1c(-c2ccccc2)cc(-c2ccccc2)nc1SCC(O)CS(=O)(=O)Cc1ccc(Cl)cc1 (configuration not stated),nt,nt,89*,nt
CC(=O)Oc1c(Cl)cc(C(=O)O)cc1Cl,1.1,nt,100,51
SMILES,AID504770,MenB inh,Polio RdRp inh,MbtI inh
O=C(CN1CCN(CCN=Cc2c(O)[nH]c(=O)[nH]c2=O)CC1)Nc1ccc(Br)cc1,-0.35,1,100,-12
Cc1cnc(C(=O)N(CC(=O)Nc2cccc(C)c2C)CC2CCCO2)cn1 (configuration not stated),0.15,-11,101,-5
O=C(OCN1C(=O)c2ccccc2C1=O)c1cccc(S(=O)(=O)N2CCCC2)c1,0.55,-7,102,-10
N#Cc1ccc(-c2cccnc2)n(CC(=O)N2CCOCC2)c1=O,1.1,42*,101,27
CCc1cc(C(=O)O)c(NC(=O)c2ccc(Br)cc2)s1,0.55,nt,101,46
CC(C)NC(=S)NNc1ccccc1C(F)(F)F,1.5,-26,104,5
CCCCNC(=O)CCC(=O)NNc1nc2ccccc2c2nc(-c3ccccc3)nn12,nt,nt,106,nt
O=C(Nc1cccc(F)c1)[C@H](Cc1ccccc1)N1Cc2ccccc2C1=O,-0.55,-20,100,-9
S=C(NCCN1CCOCC1)Nc1ccccc1,-1.9,-14,106,-1
O=C(Cn1c(SCc2cccc(F)c2)nc2ccncc21)NCC1CCCO1 (configuration not stated),-0.45,nt,nt,nt
COc1ccccc1OCCNc1ncnc2sccc12,0.75,-5,104,4
O=c1[nH]c(CSc2ccccn2)nc2ccsc12,0.65,-22,128,96*
Cc1ccc(OCCn2cc(C(=O)c3cccs3)c3ccccc32)cc1,nt,nt,77*,nt
Cc1ccn(CCC(=O)O)n1,-0.7,12,100,-13
O=c1[nH][nH]c(=S)n1CCc1ccccc1,-0.55,-13,93,68*
CO/N=C(\C(=O)NC1C(=O)N2C(C(=O)OCOC(=O)C(C)(C)C)=C(/C=C\c3scnc3C)CSC12)c1csc(N)n1 (configuration not stated),-0.1,-1,100,-15
